Records with an inconclusive call do not appear. Activity calls are given as the source filed them. Calls come from the whole dose curve; as a rule, active = well fitted curve in the direction sought with a large enough effect; inconclusive = small, poorly fitted or top-dose-only effect, or another doubt; inactive = no such curve, though single readings can be large; an effect the other way counts as inactive or inconclusive.

Assay [1] has as its target Glutathione peroxidase 1 (Homo sapiens) (UniProt P07203). Description: Primary qHTS Assay for Inhibitors of Recombinant Selenoprotein Glutathione Peroxidase 1 (GPX1) (AID 1845191). Note: nearly all actives have a fitted effect of over 65% in size. A digest of the protocol:
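Recombinant GPX1 (10 nM final) was preincubated with compound for 30 min at room temperature, then reacted with 1 mM GSH, 0.5 mM CHP, 0.5 mM NADPH and 100 nM glutathione reductase; NADPH fluorescence (340/450 nm) was read at 0 and 15 min.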
(Quantitative high-throughput screening tests each substance at several concentrations.)

The target of assay [2] is Phospholipid hydroperoxide glutathione peroxidase GPX4 (Homo sapiens) (UniProt P36969). Description: Primary qHTS Assay for Inhibitors of Recombinant Selenoprotein Glutathione Peroxidase 4 (GPX4) (AID 1845192). Note: nearly all actives have a fitted effect of over 65% in size. In a few lines: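 GR-coupled readout: 100 nM GR, 1 mM GSH, 0.5 mM NADPH; NADPH fluorescence (ex 340/em 450 nm) read at t=0 and after 15 min RT. GPX4 200 nM, preincubated 30 min with compound; substrate 0.5 mM CHP.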

A short description of assay [3]: Quantitative High-Throughput drug screen in 47 multiple myeloma cell lines against the NCATS MIPE library collection: FR4_PLB cell viability assay (AID 1918924; note: nearly all actives have a fitted effect of over 35% in size; note: potency is the fitted concentration of half-maximal effect). A digest of the protocol: (§1)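 Viability readout: CellTiter-Glo luminescence following 5 min room-temperature incubation with reagent. Prior exposure: 48 h, 37C, humidified 5% CO2, 500 cells per well.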
The nature of assay [4]: Quantitative High-Throughput drug screen in 47 multiple myeloma cell lines against the NCATS MIPE library collection: Delta47_JCRB cell viability assay (AID 1918925; note: nearly all actives have a fitted effect of over 45% in size; note: potency is the fitted concentration of half-maximal effect). A digest of the protocol:
(§2)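 Relative luminescence from CellTiter-Glo served as the viability signal, referenced to DMSO-treated (100%) and cell-free medium (0%) controls. Treatment lasted 48 hours at 37C with 500 cells per well.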

Assay [5] can be described thus: Quantitative High-Throughput drug screen in 47 multiple myeloma cell lines against the NCATS MIPE library collection: ARP1_JJKsccF8 cell viability assay (AID 1918928; note: nearly all actives have a fitted effect of over 40% in size; note: potency is the fitted concentration of half-maximal effect). A digest of the protocol:
(§3)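 Myeloma cells, 500 per well, were exposed to MIPE 4.0 drugs by pin transfer for 48 h at 37 °C, 5% CO2. Viability was read as ATP luminescence with CellTiter-Glo, normalised to DMSO-only (100%) and medium-only (0%) wells.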

Assay [6] in a line: Quantitative High-Throughput drug screen in 47 multiple myeloma cell lines against the NCATS MIPE library collection: EJM_DSMZ cell viability assay (AID 1918926; note: nearly all actives have a fitted effect of over 30% in size; note: potency is the fitted concentration of half-maximal effect). A digest of the protocol: as §2
A short description of assay [7]: Quantitative High-Throughput drug screen in 47 multiple myeloma cell lines against the NCATS MIPE library collection: AMO1_DSMZ cell viability assay (AID 1918927; note: nearly all actives have a fitted effect of over 30% in size; note: potency is the fitted concentration of half-maximal effect). A digest of the protocol: as §2
Assay [8] is described as follows: Quantitative High-Throughput drug screen in 47 multiple myeloma cell lines against the NCATS MIPE library collection: JIM3_ECACC cell viability assay (AID 1918963; note: nearly all actives have a fitted effect of over 35% in size; note: potency is the fitted concentration of half-maximal effect). A digest of the protocol:
as §1

The target of assay [9] is Luciferin 4-monooxygenase (Photinus pyralis) (UniProt P08659). Description: Primary firefly luciferase (FLuc) qHTS assay for identification of artifact compounds. (AID 1845220). Note: nearly all actives have a fitted effect of over 60% in size. Note: potency is the fitted concentration of half-maximal effect. A digest of the protocol: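 qHTS, 15 min compound preincubation with substrate (10 uM luciferin, 10 uM ATP) at RT, then 10 nM FLuc; 5 min; luminescence; % inhibition vs no-enzyme/DMSO controls, 4-parameter Hill fit.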

Assay [10] is described as follows: Primary fluorescence-based thiol-reactive (MSTI) qHTS assay for identification of artifact compounds. (AID 1845221).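 Note: thiol-reactive compounds lower the probe fluorescence signal; nearly all actives have a fitted effect of over 65% in size.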 A digest of the protocol: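 Probe: MSTI 4 uM, PBS pH 7.4, 2% DMSO. Incubation 1 h, RT, light-protected. Readout fluorescence 525/598 nm.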
Assay [11] deals with Nanoluciferase (engineered Oplophorus gracilirostris luciferase). Briefly: Primary Nanoluciferase (NLuc) qHTS assay for identification of artifact compounds. (AID 1845222). A digest of the protocol: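 Luminescence read-out of secreted NLuc in S16 cell conditioned medium (1:55); compounds tested with 15 min RT preincubation, then Nano-Glo substrate 1:100, 5 min. % inhibition vs no-enzyme and DMSO controls, 4-parameter Hill fit.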

Assay [12] can be described thus: Primary redox qHTS assay for identification of artifact compounds. (AID 1845223). A digest of the protocol:
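Amplex Red (25 uM) and HRP (250 mU/mL) in HBSS, with compounds for 15 min, then 250 uM DTT for 30 min, room temperature, dark. Fluorescence 525/598 nm read; normalized to DMSO and 10 uM DA3003; Hill fit.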

A short description of assay [13]: Quantitative High-Throughput drug screen in 47 multiple myeloma cell lines against the NCATS MIPE library collection: ARD_JJKsccE7 cell viability assay (AID 1918929; note: potency is the fitted concentration of half-maximal effect). In a few lines:
as §2

Assay [14] is described as follows: Quantitative High-Throughput drug screen in 47 multiple myeloma cell lines against the NCATS MIPE library collection: Karpas620_DSMZ cell viability assay (AID 1918959). Note: nearly all actives have a fitted effect of over 30% in size. Note: potency is the fitted concentration of half-maximal effect. In a few lines: as §1
Assay [15] is described as follows: Quantitative High-Throughput drug screen in 47 multiple myeloma cell lines against the NCATS MIPE library collection: KMM1_JCRB cell viability assay (AID 1918960). Note: nearly all actives have a fitted effect of over 30% in size. Note: potency is the fitted concentration of half-maximal effect. A digest of the protocol: as §3
Assay [16] in a line: Quantitative High-Throughput drug screen in 47 multiple myeloma cell lines against the NCATS MIPE library collection: Karpas417_ECACC cell viability assay (AID 1918961). Note: potency is the fitted concentration of half-maximal effect. The conditions noted are these: Karpas417 myeloma viability, CellTiter-Glo ATP luminescence, 48 h; viability (% of DMSO): at 45.8 µM (top of the series). A digest of the protocol:
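Approved and investigational drugs from MIPE 4.0 were added by pin tool to 500 cells per well. After 48 hours at 37C, ATP-based CellTiter-Glo luminescence indicated remaining viability.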

The nature of assay [17]: Quantitative High-Throughput drug screen in 47 multiple myeloma cell lines against the NCATS MIPE library collection: JIM1_ECACC cell viability assay (AID 1918964; note: potency is the fitted concentration of half-maximal effect). A digest of the protocol:
as §2

The nature of assay [18]: Quantitative High-Throughput drug screen in 47 multiple myeloma cell lines against the NCATS MIPE library collection: KHM11_PLB cell viability assay (AID 1918962). Note: nearly all actives have a fitted effect of over 35% in size. Note: potency is the fitted concentration of half-maximal effect. A digest of the protocol:
as §1

Chain of Phospholipid hydroperoxide glutathione peroxidase GPX4 (Homo sapiens) (P36969 whole entry, looked up): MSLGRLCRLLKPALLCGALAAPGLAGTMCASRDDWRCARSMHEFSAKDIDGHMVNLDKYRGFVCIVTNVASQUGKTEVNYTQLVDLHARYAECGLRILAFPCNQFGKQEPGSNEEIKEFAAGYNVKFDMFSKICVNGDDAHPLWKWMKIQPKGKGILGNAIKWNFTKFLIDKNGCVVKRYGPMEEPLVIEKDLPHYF
Chain of Glutathione peroxidase 1 (Homo sapiens) (P07203 whole entry, looked up): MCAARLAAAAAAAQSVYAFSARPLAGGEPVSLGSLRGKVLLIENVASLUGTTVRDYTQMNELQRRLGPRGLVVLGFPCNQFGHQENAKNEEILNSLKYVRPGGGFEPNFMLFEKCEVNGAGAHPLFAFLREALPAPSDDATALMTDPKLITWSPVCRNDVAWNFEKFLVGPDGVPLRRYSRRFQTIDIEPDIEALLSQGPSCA

For the compound `Cc1ccc(C)c(OCCCC(C)(C)C(=O)O)c1`, the Potency entry in assay [1], in assay [2], in assay [3] and in [5] was “inactive” each time. Also, in assay [4], the Potency was 16.6 µM (active).

Regarding `O=c1oc2cc(O)ccc2s1`, the Potency entry in assay [1], in [2], in assay [3], in [6] and in assay [8] was “inactive” throughout. In assay [7], the Potency is 23.5 µM (active).

As to `CCC1=C(C)CN(C(=O)NCCc2ccc(S(=O)(=O)NC(=O)NC3CCC(C)CC3)cc2)C1=O` (configuration not stated), the Potency result in assay [1], in assay [2], in assay [9], in [10], in assay [3] and in [4] was “inactive” in each case. Further, the Potency entry in assay [6], in assay [7], in [5], in [13] and in assay [14] was “inactive” each time. Besides, the result in assay [11] and in [12] was inactive.

For the compound `CCOC(=O)C1=C[C@@H](OC(CC)CC)[C@H](NC(C)=O)[C@@H](N)C1`, the Potency entry in assay [1], in assay [2], in assay [3], in assay [4], in assay [6] and in [7] was “inactive” each time. Also, the Potency entry in assay [5], in [13], in assay [14] and in assay [8] was “inactive” in each case.

Consider `OC(CN1CCN(c2cccc(Cl)c2)CC1)C(c1ccccc1)c1ccccc1` (configuration not stated), for which the Potency result in [1], in assay [2], in [9], in assay [10], in assay [3] and in assay [6] was “inactive” each time. For the same compound, the Potency entry in assay [13] and in assay [15] was “inactive” in each case. Further, the result in [11] and in [12] was inactive.

`CC(S)C(=O)NCC(=O)O` (configuration not stated): the Potency result in assay [1], in assay [2], in [3], in assay [6], in assay [7] and in assay [5] was “inactive” in each case. The Potency entry in [16] and in [17] was “inactive” each time. For the same compound, the Potency in assay [13] is 2.64 µM (active).

As for `COC(=O)N[C@H](C(=O)N[C@@H](Cc1ccccc1)[C@@H](O)CN(Cc1ccc(-c2ccccn2)cc1)NC(=O)[C@@H](NC(=O)OC)C(C)(C)C)C(C)(C)C`, the Potency entry in [1], in assay [2], in assay [3], in assay [4], in assay [6] and in assay [13] was “inactive” each time. For the same compound, the Potency entry in assay [14], in assay [15] and in assay [18] was “inactive” throughout. Moreover, the Potency in assay [5] is 16.6 µM (active).

With `O=C(OC1C[C@H]2CC[C@@H](C1)[N+]21CCCC1)C(O)(c1ccccc1)c1ccccc1` (some centres not stated), the Potency result in [1], in assay [2], in assay [9], in [10], in assay [3] and in [6] was “inactive” in each case. In addition, the Potency result in [7], in [5], in assay [14], in [18], in assay [8] and in assay [17] was “inactive” in each case. The outcome in assay [11] and in [12] was inactive.

Turning to `Cc1ccc(NC(=O)c2ccc(CN3CCN(C)CC3)cc2)cc1Nc1nccc(-c2cccnc2)n1`, the Potency entry in [1], in [2] and in assay [10] was “inactive” in each case. For the same compound, the Potency in [9] is 19 µM (active); in [4] it was 20.9 µM (active). Further, the compound was classed as inactive in assay [11] and in assay [12].

For the compound `COc1cc(OC)c(C(=O)CCCN2CCCC2)c(OC)c1`, the Potency entry in [1], in assay [2], in [3], in [4], in assay [6] and in assay [7] was “inactive” each time. The Potency result in assay [5], in assay [13], in assay [14], in [16] and in [8] was “inactive” throughout.

For the compound `CN(C)c1ccc2nc3ccc(=[N+](C)C)cc-3sc2c1`, the Potency result in assay [1] and in assay [2] was “inactive” in each case. For the same compound, the Potency in [3] was 1.87 µM (active); in [4], 6.62 µM (active); in assay [6], 0.469 µM (active); in assay [7] it was 8.33 µM (active); in assay [5], 1.66 µM (active); in assay [13] it was 13.2 µM (active). For the same compound, the Potency is 3.72 µM (active) in assay [14]; 2.35 µM (active) in assay [15]; 6.62 µM (active) in assay [16]; 2.35 µM (active) in assay [8]; 9.35 µM (active) in assay [17].

Consider `Nc1ccc(S(N)(=O)=O)cc1`, for which the Potency entry in assay [1], in [2], in [3], in [4], in [6] and in [7] was “inactive” each time. In addition, the Potency entry in [5], in assay [13] and in assay [14] was “inactive” in each case.

`CN(c1nccc(=O)[nH]1)C1CCN(c2nc3ccccc3n2Cc2ccc(F)cc2)CC1`: the Potency entry in assay [1], in [2], in assay [9], in assay [10], in assay [3] and in assay [7] was “inactive” in each case. Also, the Potency result in [5], in assay [13], in [14] and in assay [15] was “inactive” each time. Further, the outcome in [11] was inactive. Moreover, the Potency in [4] is 4.69 µM (active).

For `O=C(NOCC1CC1)c1ccc(F)c(F)c1Nc1ccc(I)cc1Cl`, the Potency entry in assay [1], in assay [2], in assay [9] and in assay [10] was “inactive” in each case. Besides, the compound was called inactive in assay [11] and in assay [12]. The Potency was 23.5 µM (active) in assay [3]; 20.9 µM (active) in assay [4]; 6.62 µM (active) in assay [7]; 11.8 µM (active) in assay [13]; 0.372 µM (active) in [14]; 6.62 µM (active) in assay [15]. Moreover, the Potency in assay [18] was 0.0235 µM (active); in assay [8], 6.62 µM (active); in assay [17] it was 9.35 µM (active).

Consider `Nc1cccc2c1CN(C1CCC(=O)NC1=O)C2=O` (configuration not stated), for which the Potency result in assay [1], in [2], in [3], in assay [4], in assay [6] and in [5] was “inactive” each time. The Potency entry in [14], in assay [15] and in assay [8] was “inactive” each time.

In the case of `Cc1ccc(Nc2nccc(N(C)c3ccc4c(C)n(C)nc4c3)n2)cc1S(N)(=O)=O`, the Potency result in [1], in [2], in assay [9] and in assay [10] was “inactive” in each case. The outcome in assay [11] and in [12] was inactive. The Potency is 20.9 µM (active) in assay [3]; 16.6 µM (active) in assay [4]; 14.8 µM (active) in assay [6]; 10.5 µM (active) in [7]; 16.6 µM (active) in assay [13]; 14.8 µM (active) in assay [15].

Regarding `O=C1CCc2ccc(OCCCCN3CCN(c4cccc(Cl)c4Cl)CC3)cc2N1`, the Potency entry in assay [1], in assay [3], in [6], in assay [7] and in assay [17] was “inactive” each time. The Potency in assay [4] was 23.5 µM (active); in [5], 23.5 µM (active); in assay [8] it was 14.8 µM (active).

Consider `CCOc1cc(CC(=O)N[C@@H](CC(C)C)c2ccccc2N2CCCCC2)ccc1C(=O)O`, for which the Potency entry in [1], in assay [2], in assay [3], in assay [6], in [5] and in assay [13] was “inactive” in each case. The Potency entry in assay [8] is “inactive”.

For the compound `COc1ccc(C2(C#N)CCC(C(=O)O)CC2)cc1OC1CCCC1` (configuration not stated), the Potency entry in [1], in assay [9], in assay [10], in [3], in assay [6] and in assay [7] was “inactive” in each case. Also, the Potency entry in assay [5], in assay [13], in assay [14] and in [8] was “inactive” throughout. Further, the compound was called inactive in assay [11] and in assay [12].

Source of the values: PubChem BioAssay (NCATS).
